Test results reported in PubChem BioAssay (NCATS).
Inconclusive results are not listed. Where a call stands in place of a potency, no number is given. Activity calls are given as the source filed them. Calls come from the whole dose curve; as a rule, active = well fitted curve in the direction sought with a large enough effect; inconclusive = small, poorly fitted or top-dose-only effect, or another doubt; inactive = no such curve, though single readings can be large; an effect the other way counts as inactive or inconclusive.

What was measured:
[1] = qHTS of pediatric cancer cell lines to identify multiple opportunities for drug repurposing: Primary screen for SJ-GBM2 cells (AID 1347091); note: potency is the fitted concentration of half-maximal effect
Method in brief: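 Viability measured as metabolically active cells via CellTiter-Glo luminescence following 48 hours of compound exposure, 11-point dilutions in confirmatory testing. 500-1,000 cells/well plated 5 hours before dosing; controls were DMSO and 2.3 µM bortezomib.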

[2] = qHTS of pediatric cancer cell lines to identify multiple opportunities for drug repurposing: Primary screen for A673 cells (AID 1347092); note: nearly all actives have a fitted effect of over 45% in size; note: potency is the fitted concentration of half-maximal effect
Method in brief: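 Titration-based qHTS on A673 cells: MIPE compounds spanned 11 points (0.78 nM to 46 µM final), NPC compounds 8 points (0.59 nM to 46 µM final). Viability after 48 h was measured by ATP luminescence.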

[3] = qHTS of pediatric cancer cell lines to identify multiple opportunities for drug repurposing: Primary screen for BT-37 cells (AID 1347094); note: potency is the fitted concentration of half-maximal effect
Method in brief: (§1)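 Phenotypic viability qHTS, 48 h compound exposure, CellTiter-Glo luminescence read-out; multi-concentration dosing so that potency and efficacy derive directly from the primary screen's curves.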

[4] = qHTS of pediatric cancer cell lines to identify multiple opportunities for drug repurposing: Primary screen for NB-EBc1 cells (AID 1347095); note: potency is the fitted concentration of half-maximal effect
Method in brief: as §1

[5] = qHTS of pediatric cancer cell lines to identify multiple opportunities for drug repurposing: Primary screen for U-2 OS cells (AID 1347096); note: nearly all actives have a fitted effect of over 50% in size
Method in brief: (§2)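 Viability after 48 h compound treatment at 37C, 500-1,000 cells/well, read as ATP luminescence with CellTiter-Glo. Primary screens used 11-point (MIPE, 0.78 nM-46 µM) or 8-point (NPC, 0.59 nM-46 µM) final concentrations; follow-up screens used 11-point dilutions.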

[6] = qHTS of pediatric cancer cell lines to identify multiple opportunities for drug repurposing: Primary screen for Saos-2 cells (AID 1347097); note: nearly all actives have a fitted effect of over 40% in size; note: potency is the fitted concentration of half-maximal effect
Method in brief: as §1

[7] = qHTS of pediatric cancer cell lines to identify multiple opportunities for drug repurposing: Primary screen for SK-N-SH cells (AID 1347098); note: nearly all actives have a fitted effect of over 65% in size; note: potency is the fitted concentration of half-maximal effect
Method in brief: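 Cells (500-1,000/well) rested 5 h, then received compounds for 48 h; metabolically active cells were measured by CellTiter-Glo luminescence. Final concentrations spanned up to 46 µM (MIPE, 11-point) or 0.59 nM-46 µM (NPC, 8-point) in primary screens, 11-point in follow-ups.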

[8] = qHTS of pediatric cancer cell lines to identify multiple opportunities for drug repurposing: Primary screen for NB1643 cells (AID 1347099); note: nearly all actives have a fitted effect of over 50% in size; note: potency is the fitted concentration of half-maximal effect
Method in brief: as §1

[9] = qHTS of pediatric cancer cell lines to identify multiple opportunities for drug repurposing: Primary screen for LAN-5 cells (AID 1347100); note: potency is the fitted concentration of half-maximal effect
Method in brief: as §2

[10] = qHTS of pediatric cancer cell lines to identify multiple opportunities for drug repurposing: Primary screen for SK-N-MC cells (AID 1347093); note: potency is the fitted concentration of half-maximal effect
Method in brief: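 Metabolically active cells were quantified by ATP-dependent luminescence (CellTiter-Glo, 15 min at room temperature) following 48 h treatment. Cells had been plated at 500-1,000 per well and settled for 5 h beforehand.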

Row | Structure (SMILES) | Potency [1] | Potency [2] | Potency [3] | Potency [4] | Potency [5] | Potency [6] | Potency [7] | Potency [8] | Potency [9] | Potency [10]
1 | NC1=NCC2c3ccccc3Cc3ccccc3N12 (stereo unspecified) | inactive | inactive | inactive | inactive | inactive | inactive | inactive | inactive | inactive | –
2 | CCN(CC)CCOCCOC(=O)C1(c2ccccc2)CCCC1 | inactive | inactive | – | inactive | inactive | inactive | inactive | inactive | inactive | inactive
3 | CC(=O)OCC1=C(C(=O)O)N2C(=O)[C@@H](NC(=O)Cc3cccs3)[C@H]2SC1 | inactive | inactive | inactive | inactive | inactive | – | – | inactive | inactive | inactive
4 | C[N+](C)(C)CCOC(=O)CCC(=O)OCC[N+](C)(C)C | inactive | inactive | inactive | inactive | inactive | – | – | – | inactive | inactive
5 | CCOC(=O)c1cnc2c(cnn2CC)c1NN=C(C)C | inactive | inactive | inactive | inactive | inactive | – | – | – | inactive | inactive
6 | Cc1nc2c([nH]1)c(=O)n(C)c(=O)n2Cc1ccco1 | inactive | inactive | inactive | inactive | inactive | – | inactive | inactive | inactive | –
7 | CN(C(=O)CCCOc1ccc2[nH]c(=O)ccc2c1)C1CCCCC1 | inactive | inactive | inactive | inactive | inactive | – | – | – | inactive | inactive
8 | CC(=O)OC(C)C[N+](C)(C)C (stereo unspecified) | inactive | inactive | inactive | inactive | inactive | inactive | inactive | inactive | inactive | –
9 | CCNC(=O)N1CCN(CCCC(c2ccc(F)cc2)c2ccc(F)cc2)CC1 | inactive | inactive | – | inactive | inactive | – | 30.7 µM (active) | – | inactive | –
10 | Cc1cccc(C)c1NC(=O)C(C)N (stereo unspecified) | inactive | inactive | inactive | inactive | inactive | – | – | inactive | inactive | inactive
11 | CN=C(NC#N)NCCSCc1nc[nH]c1C | inactive | inactive | inactive | inactive | inactive | – | inactive | inactive | inactive | –
12 | CCCN1C[C@H](CSC)C[C@@H]2c3cccc4[nH]cc(c34)C[C@H]21 | inactive | inactive | inactive | inactive | inactive | – | – | inactive | inactive | inactive
13 | Cc1ccc(S(=O)(=O)NC(=O)NN2CCCCCC2)cc1 | inactive | inactive | inactive | inactive | inactive | inactive | – | inactive | inactive | –
14 | COc1cc(Cc2cnc(N)nc2N)cc(OC)c1OC | inactive | inactive | inactive | inactive | inactive | inactive | inactive | inactive | inactive | –
15 | CN(C)CCN(Cc1cccs1)c1ccccn1 | inactive | inactive | inactive | inactive | inactive | – | – | – | inactive | inactive
16 | CCN(Cc1ccncc1)C(=O)C(CO)c1ccccc1 (stereo unspecified) | inactive | inactive | inactive | inactive | inactive | inactive | inactive | inactive | inactive | –
17 | CCCOc1ccccc1-c1nc2n[nH]nc2c(=O)[nH]1 | inactive | inactive | inactive | inactive | inactive | – | – | inactive | inactive | inactive
18 | CCN(CC)CCNC(=O)c1cc(S(C)(=O)=O)ccc1OC | inactive | inactive | inactive | inactive | inactive | – | – | inactive | inactive | inactive
19 | CCOC(=O)C1=C(C)NC(C)=C(C(=O)OC)C1c1cccc(Cl)c1Cl (stereo unspecified) | inactive | inactive | inactive | inactive | inactive | inactive | – | inactive | inactive | –
20 | CCCCCN(CCCCC)C(=O)C(CCC(=O)O)NC(=O)c1ccc(Cl)c(Cl)c1 (stereo unspecified) | inactive | inactive | inactive | inactive | inactive | – | inactive | inactive | inactive | –
21 | O=C(O)CN(CCN(CC(=O)O)CC(=O)O)CCN(CC(=O)O)CC(=O)O | inactive | inactive | – | inactive | inactive | – | inactive | – | – | inactive
22 | CCCCNC(=O)NS(=O)(=O)c1ccc(C)cc1 | inactive | inactive | inactive | inactive | inactive | inactive | inactive | – | inactive | –
23 | CN1CCN(C2=Nc3ccccc3Oc3ccc(Cl)cc32)CC1 | inactive | inactive | – | inactive | inactive | – | – | inactive | inactive | inactive

Row | Structure (SMILES) | Potency [1] | Potency [2] | Potency [3] | Potency [4] | Potency [5] | Potency [6] | Potency [7] | Potency [8] | Potency [9] | Potency [10]
24 | CCn1nc(C(=O)O)c(=O)c2cc3c(cc21)OCO3 | inactive | inactive | inactive | inactive | inactive | – | – | inactive | inactive | inactive
25 | CN/C(=C\[N+](=O)[O-])NCCSCc1ccc(CN(C)C)o1 | inactive | – | inactive | inactive | inactive | – | inactive | 37.6 µM (active) | inactive | 0.001 µM (active)
26 | COC(=O)[C@@H](N)Cc1ccc(O)c(O)c1 | inactive | inactive | inactive | inactive | inactive | – | inactive | inactive | inactive | –
27 | O=C(CCNNC(=O)c1ccncc1)NCc1ccccc1 | inactive | inactive | inactive | inactive | inactive | – | inactive | inactive | inactive | –
28 | CC(C)(C)NCC(O)c1cc(O)cc(O)c1 (stereo unspecified) | inactive | inactive | inactive | inactive | inactive | – | – | – | inactive | inactive
29 | CN(C)[C@@H]1C(=O)C(C(N)=O)=C(O)[C@@]2(O)C(=O)C3=C(O)c4c(O)ccc(Cl)c4[C@@H](O)[C@H]3C[C@@H]12 | inactive | inactive | inactive | inactive | inactive | – | – | inactive | inactive | inactive
30 | CCCN(CCC)CCc1cccc2c1CC(=O)N2 | inactive | inactive | inactive | inactive | inactive | – | – | inactive | inactive | inactive
31 | CO[C@@]1(NC(=O)CSCC#N)C(=O)N2C(C(=O)O)=C(CSc3nnnn3C)CS[C@@H]21 | inactive | inactive | inactive | inactive | inactive | – | inactive | inactive | inactive | –
32 | CC(C)NCC(O)c1cc(O)cc(O)c1 (stereo unspecified) | inactive | inactive | inactive | inactive | inactive | – | inactive | – | inactive | –
33 | Cc1nc2sccn2c(=O)c1CCN1CCC(=C(c2ccc(F)cc2)c2ccc(F)cc2)CC1 | – | – | inactive | – | inactive | – | – | inactive | inactive | –
34 | Nc1nc(N)c2nc(-c3ccccc3)c(N)nc2n1 | 6.68 µM (active) | – | 13.8 µM (active) | 8.41 µM (active) | – | – | – | inactive | 13.3 µM (active) | 0.531 µM (active)
35 | O=C(CCCN1CCC(O)(c2cccc(C(F)(F)F)c2)CC1)c1ccc(F)cc1 | – | – | inactive | inactive | inactive | – | – | inactive | inactive | –
36 | Cc1ccc(Cl)c(Nc2ccccc2C(=O)O)c1Cl | – | inactive | inactive | – | inactive | – | – | – | inactive | –
37 | COC(=O)[C@H]1[C@H]2C[C@@H]3c4[nH]c5cc(OC)ccc5c4CCN3C[C@H]2C[C@@H](OC(=O)c2cc(OC)c(OC)c(OC)c2)[C@@H]1OC | inactive | – | inactive | inactive | inactive | 23.7 µM (active) | – | – | inactive | –
38 | O=C1NCN(c2ccccc2)C12CCN(CCCC(c1ccc(F)cc1)c1ccc(F)cc1)CC2 | 23.7 µM (active) | – | – | – | – | 13.3 µM (active) | – | – | – | 16.8 µM (active)
39 | COC(=O)C1=C(C)NC(C)=C(C(=O)OC(C)(C)CN(C)CCC(c2ccccc2)c2ccccc2)C1c1cccc([N+](=O)[O-])c1 (stereo unspecified) | inactive | – | – | – | – | – | – | – | 18.8 µM (active) | 13.3 µM (active)
40 | CC(C)(C)c1ccc(C(=O)CCCN2CCC(OC(c3ccccc3)c3ccccc3)CC2)cc1 | 26.6 µM (active) | – | 27.6 µM (active) | – | – | 26.6 µM (active) | – | – | – | 21.1 µM (active)
41 | CNCCCN1c2ccccc2CCc2ccccc21 | – | – | – | – | inactive | – | 30.7 µM (active) | inactive | inactive | –
42 | COc1cc(C(=O)OCCCN2CCCN(CCCOC(=O)c3cc(OC)c(OC)c(OC)c3)CC2)cc(OC)c1OC | – | – | – | inactive | inactive | – | inactive | – | – | inactive
43 | Nc1ncn([C@@H]2O[C@H](CO)[C@@H](O)[C@H]2O)c(=O)n1 | – | 6.68 µM (active) | 12.3 µM (active) | – | – | – | – | 7.5 µM (active) | – | 21.1 µM (active)
44 | COc1ccc2c(c1OC)C(=O)O[C@@H]2[C@H]1c2c(cc3c(c2OC)OCO3)CCN1C | – | – | inactive | – | inactive | – | – | inactive | – | –
45 | COCCCC/C(=N\OCCN)c1ccc(C(F)(F)F)cc1 | inactive | – | inactive | inactive | inactive | – | – | inactive | inactive | –
